Only a selection was taken, and hits are over-represented in it overall.
Pf Dd2 growth = blocks in vitro growth of P. falciparum Dd2 | AID 1347417 | P. falciparum Dd2 growth, SYBR Green, 72 h | 120,000 compounds, 4.3% hits | Potency, µM (doses to about 28.9 µM), inactives show top-dose activity, negative = inhibition, hits mostly inhibitors; active = well fitted inhibition curve with a large enough effect;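 also: plate controls were DMSO vehicle for no effect and reference drug for full effect; nearly all actives have a fitted effect of over 65% in size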
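Readout: SYBR Green fluorescence, 485 nm excitation, 535 nm emission, after ~16 h lysis at 37C. Before that, Dd2-infected red cells (2.5% hematocrit) grew 72 h with compound, 29 uM top final concentration.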
Active calls of the source: *; i = inactive; [ ] = dose if it differs, or a comment. Potency is read from the fitted curve at half-maximal effect.

SMILES	Pf Dd2 growth
COc1ccc(-c2n[nH]c3c2CC(=O)N(CC2CC2)C3)cc1OC	2.1%[44.1 µM]
O=C(NC1CCN(c2cc(C(F)(F)F)ncn2)CC1)c1ccco1	i
Cc1ncccc1C(=O)N1CCCCCCNC(=O)[C@@H]2CCC[C@@H]21	i
O=C(Nc1ccc([C@H]2OCC(=O)N(CC3CCCCC3)[C@@H]2CO)cc1)c1ccccn1	11.2µM*
COc1cccc(-c2cc(-c3ccc(=O)[nH]c3)c3cncn3c2)c1	i
O=C(NC1CCN(c2cc(-c3ccc(F)cc3)[nH]n2)C1)c1ccccc1 (stereo not drawn)	-9.1%
CN(CC1(O)CCCN(Cc2ccc(F)cc2)C1=O)C1CCOCC1 (stereo not drawn)	i
Cc1cccc(Cn2c(SCc3ccc(C(=O)NCCc4ccccc4)cc3)nc3ccncc32)c1	3.16µM*
O=C(c1cnn(Cc2ccccc2)c1)N1CCn2nc(Cc3ccccc3)cc2C1	-7.3%
CS(=O)(=O)NC1CCN(c2nc(-c3cccnc3)nc3c2CNC3)CC1	3.9%
COc1cc(O)ccc1-c1nc2cc(C)ccn2c1Nc1ccccc1C	7.94µM*
COc1ccc(-c2noc(-c3ncn4c3COC(c3ccc(F)cc3)C4)n2)cc1OC (stereo not drawn)	8.91µM*
Cc1ccc(CCNC(=O)c2ccc3c(c2)N(Cc2cccc(C)c2)C(=O)c2ccccc2S3(=O)=O)cc1	-2.4%
O=[S+]1([O-])NC2(CCN(CC3CC3)CC2)COc2ccccc21	7.5%
CN(Cc1cccc(CCN)c1)Cc1cnn(-c2ccc(F)cc2)c1	10µM*
c1ccc(-c2ccc3ncc(Nc4ncccn4)n3n2)cc1	i
COc1ccccc1CNC(=O)C1CCN(c2nnc(C)c3c(C)n(-c4ccccc4)nc23)CC1	-4.3%
CC1Oc2ccc(NC(=O)c3cccc(F)c3)cc2CN(Cc2ccc3c(c2)OCO3)C1=O (stereo not drawn)	i
CCOc1ccccc1CN1CCC2(CCN(C(=O)C3CCCC3)CC2)Oc2ccccc21	-16.8%
O=C(NCCc1cccs1)C1CCN(c2cc(C(F)(F)F)ncn2)CC1	i
CCc1nnc2ccc(NCC3CCCO3)nn12 (stereo not drawn)	-8.9%
Cc1ccc(OCC(=O)Nc2nonc2-c2ccc(Br)cc2)cc1	i
Cc1ccccc1Nc1nn2c(=O)c3ccc(C(=O)N4CCCC(C)C4)cc3nc2s1 (stereo not drawn)	i
CCn1c(-c2ccccc2)nn(CC(=O)NCCN2CCCOC2=O)c1=O	3.3%
Cc1nonc1CN1CCC2(CC1)C(C(=O)O)CC(=O)N2C (stereo not drawn)	23.4%
SMILES	Pf Dd2 growth
CC[C@@H]1[C@@H](NC(=O)C2(c3ccc(S(C)(=O)=O)cc3)CCC2)[C@@H]2CCO[C@H]12	8.91µM*
CCc1nc(C)c(C(=O)N2C[C@@H](c3ccc(F)cc3)[C@@H]3[C@H]2C2CCN3CC2)o1	4.9%
CN1CCCCCC(O)c2cc(C(=O)NCc3cccc(C(F)(F)F)c3)ccc21 (stereo not drawn)	10µM*
CCc1ccc(-n2nc(C)c3c(C)cc(=O)n(CC(=O)Nc4ccc(C)c(F)c4)c32)cc1	29.5%
CN(Cc1ccccc1)C1(C(=O)NC2CCC(O)CC2)Cc2ccccc2C1 (stereo not drawn)	-22.6%
O=C(NC1CC1)c1ccc(CC2CCN(C(=O)c3ccc4ccccc4n3)CC2)cc1	2µM*
COc1ccc([C@H]2C[C@@H](O)[C@@H](O)[C@@H]2NC(=O)c2ccccc2OC)cc1	i
CCNC(=O)[C@@H]1C[C@H](NC(=O)c2oc(C)nc2C)CN1C1CCOCC1	-3.1%
CC(=O)Nc1ccc(S(=O)(=O)N[C@@H]2C=C[C@@H](c3c(C)nn(-c4ccc(C(C)(C)C)cc4)c3C)C2)cc1	i
CCn1ccnc1CN1CCC(Oc2ccccc2OC)(C(=O)O)CC1	-4.1%
O=C(O)C[C@@H]1CCN(C(=O)c2cccs2)C[C@@H]1CCN1C[C@@H]2C[C@H](C1)c1cccc(=O)n1C2	-6.2%
COc1ncccc1C(=O)N1CCC(CCC(=O)N2CCC(Cc3ccccc3)CC2)CC1	-24.1%
Cc1ccc(CN2CCC(CNC(=O)NC(C)C)C2)cc1C (stereo not drawn)	8.91µM*
Cc1c(NC(=O)c2ccccc2F)cccc1-c1nc2cccnc2s1	21.8%
CC(C)NC(=O)C1COC2(CCN(C(=O)CC(C)(C)C)CC2)N1C(=O)c1ccccc1 (stereo not drawn)	-25.4%
CCn1c(=O)c2sccc2n2c(CCCC(=O)Nc3ccc(OC)c(OC)c3)nnc12	2.5%
O=C(CN1CCN(CC(=O)Nc2ccccc2F)CC1)Nc1ccc(Cl)c(C(F)(F)F)c1	-9.9%
Cc1c(C(=O)NCCN(C)C)oc2c1-c1nn(Cc3cccc(Cl)c3)cc1CC2	-6.9%
COc1ccc2c(c1)C=C(CN1CCCC(O)(CN(C)C)C1)CO2 (stereo not drawn)	-15.7%
Cc1ccc(Cl)cc1Nc1nn2c(=O)c3ccc(C(=O)NC4CCC(C)CC4)cc3nc2s1 (stereo not drawn)	-9.2%
Cn1c(=O)c2cc(C(=O)NCCCN3CCN(c4ccc(F)cc4)CC3)sc2c2ccccc21	-4.4%
CN1c2cc(C(=O)Nc3ccccc3)ccc2C(=O)N2CCCCC21 (stereo not drawn)	i
CCOc1ccccc1NC(=O)c1sc2nc(-c3ccc(OC)cc3)ccc2c1N	16.4%
COC(=O)[C@@H]1Cc2c([nH]c3ccccc23)[C@H]2C[C@H](NCCN3CCOCC3)C[C@@H](c3ccc(F)cc3)N21	11.2µM*
CCN(CC)C(=O)Cn1c(=O)nc(-c2ccccc2F)c2cc(Cl)ccc21	12.6%
SMILES	Pf Dd2 growth
COc1ccccc1N1CCN(c2cc(C)nc3nc(-c4ccc(Cl)cc4)nn23)CC1	-22.3%
Cc1ccccc1C(=O)Nc1ccc([C@H]2OCC(=O)N(Cc3ccncc3)[C@@H]2CO)cc1	16.5%[44.1 µM]
Cc1ccc(C2=NC3(CCN(C(=O)c4c[nH]c5ccccc45)CC3)ON2)cc1	-12.8%
O=C(CC[C@@H]1CNC(=O)[C@@H]2C[C@H](NCc3ccccc3)CN12)NCc1ccccc1	i
CN(CCCN1CCOCC1)Cc1nc(-c2cccs2)no1	-23.4%
O=c1[nH]c(C2CCCN(Cc3cccnc3)C2)nn1-c1ccccc1 (stereo not drawn)	i
CCOc1ccc(CN2C(=O)c3ccccc3Sc3ccc(C(=O)NCc4ccc5c(c4)OCO5)cc32)cc1	10µM*
COc1ccc(-c2cc(C[C@H]3CNCC[C@H]3CC(=O)N3CCC(Cc4ccccc4)CC3)no2)cc1	7.94µM*
CN(C(=O)Nc1ccc(Cl)cc1)C1CCCc2ccccc21 (stereo not drawn)	-11.6%[44.1 µM]
O=C(NCc1ccccc1)N1CCCC(Cn2cnc3cccnc32)C1 (stereo not drawn)	-24.3%
O=C(Nc1ccc(C(F)(F)F)cc1)C1CCCN(S(=O)(=O)c2cccc3cccnc23)C1 (stereo not drawn)	11.2µM*
O=C(c1ccccn1)N1CCN(C(=O)c2nnn3c2COC(c2ccccc2)C3)CC1 (stereo not drawn)	i
Cn1cc(-c2cc3n(n2)CCC(=O)N3CCCC(=O)Nc2ccc(Cl)cc2)c2ccccc21	1.7%
N#Cc1ccc2nc([C@H]3CCN(Cc4ccccc4)C3)[nH]c2c1	-15.4%[44.1 µM]
CN1CCN([C@@H]2[C@H](O)[C@H](CO)O[C@@H]2CNC(=O)Nc2cccc(Cl)c2)CC1	-3.5%
CC(C)NC(=O)C[C@@H]1c2nc(NC(=O)c3c(F)cccc3F)sc2C[C@@H]2[C@](C)(CO)[C@H](O)CC[C@]21C	-8.2%
COc1ccc(-c2cc(N3CCC(NC(=O)c4ccc(Cl)cc4)C3)n[nH]2)cc1 (stereo not drawn)	i
COc1cc(CNC(=O)c2nc3nc(-c4ccccc4)c(Cl)cc3n2C)cc(OC)c1	8.91µM*
CSCC(=O)N1C[C@@H](NC(=O)NC(C)C)C[C@H]1C(=O)N[C@@H](Cc1cccs1)C(N)=O	17.6%
Cc1nc(CN2Cc3nc(-c4ccccc4)ccc3OCC2=O)cs1	-16.5%[44.1 µM]
CCCNC(=O)C1COC2(CCC(C)CC2)N1C(=O)CC (stereo not drawn)	10.8%
O=C(CC1CCCN(c2cnn(CC3CC3)c(=O)c2)C1)NCc1ccccn1 (stereo not drawn)	-11.1%
COCc1ccc2c(c1)c(OC(C)(C)C(=O)NCCCN1CCCC1=O)nn2Cc1cccnc1	32.9%

Screening results from PubChem.
